# Reference: PubChem BioAssay
# The source made the active and inactive calls. Unless noted, no rule for the calls is given here.
# Assays:
# [1] = tested on: Wnt5a (protein binding on small-molecule microarray); test: small molecules binding Wnt5a protein – biophysical, small-molecule microarray, 635/667 nm fluorescence, primary screen (AID 1142); conditions: 635 nm fluorescence, higher = more signal;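 also: fluorescence read at 667 nm with signal to noise per printed feature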
# [2] = ATP-based viability of Huh7 replicon cells – cell-based, CellTiter-Glo luminescence, basal, 48 h, cytotoxicity control for HCV replication inhibitor project, primary screen (AID 1143); conditions: higher = more signal, called active from +8 up or from −8 down;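 also: Huh7 hepatoma cells carrying a hepatitis C replication reporter with no stimulus; test concentration not given here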
# [3] = Pseudomonas biofilm growth suppression – PAO1 strain, BacTiter-Glo luminescence, LB-PBS, primary screen (AID 1144); conditions: P. aeruginosa PAO1 biofilm, 12 h, higher = more signal
# [4] = basal CRE-LacZ reporter activity in PC12 – cell-based, unstimulated, primary screen (AID 1145); conditions: no forskolin, luminescence, 4.5 h, higher = more signal, called active from +8 up or from −8 down
# [5] = forskolin-driven CRE-LacZ activity in PC12 – cell-based, CRE-LacZ reporter, forskolin-stimulated, primary screen (AID 1146); conditions: luminescence, 4.5 h, higher = more signal, called active from +8 up or from −8 down;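 also: PC12 cells with 6xCRE LacZ reporter stimulated by forskolin 10 µM; beta-galactosidase reporter signal reflecting CREB driven transcription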
# [6] = target: Streptavidin (Streptomyces avidinii) (UniProt P22629); test: compounds binding control protein streptavidin – biophysical, small-molecule microarray, 635/667 nm fluorescence, artefact control for SMM compound annotation, primary screen (AID 1147); conditions: higher = more signal;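 also: signal reflects streptavidin binding to arrayed compounds as a control protein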
# Chain of Streptavidin (Streptomyces avidinii) (P22629 whole entry, looked up): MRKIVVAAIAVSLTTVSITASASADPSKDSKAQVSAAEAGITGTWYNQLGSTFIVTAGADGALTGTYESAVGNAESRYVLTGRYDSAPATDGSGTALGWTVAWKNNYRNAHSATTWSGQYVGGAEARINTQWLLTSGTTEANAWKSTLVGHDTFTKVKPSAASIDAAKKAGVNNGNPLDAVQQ
# [7] = probe aInhba binding on compound microarray – biochemical, small-molecule microarray, 635/667 nm fluorescence, primary screen (AID 1148); conditions: higher = more signal;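 also: score merges 667nm spot fluorescence with signal-to-noise for antibody binding to printed compounds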
# Torsin-1A (Homo sapiens) [8] = target: Torsin-1A (Homo sapiens) (UniProt O14656); test: TOR1A wild-type binding on microarray – cell lysate, small-molecule microarray, lysate, 635/667 nm, primary screen (AID 1149); conditions: COS7 hTOR1A-WT lysate, 635 nm fluorescence, higher = more signal
# Chain of Torsin-1A (Homo sapiens) (O14656 whole entry, looked up): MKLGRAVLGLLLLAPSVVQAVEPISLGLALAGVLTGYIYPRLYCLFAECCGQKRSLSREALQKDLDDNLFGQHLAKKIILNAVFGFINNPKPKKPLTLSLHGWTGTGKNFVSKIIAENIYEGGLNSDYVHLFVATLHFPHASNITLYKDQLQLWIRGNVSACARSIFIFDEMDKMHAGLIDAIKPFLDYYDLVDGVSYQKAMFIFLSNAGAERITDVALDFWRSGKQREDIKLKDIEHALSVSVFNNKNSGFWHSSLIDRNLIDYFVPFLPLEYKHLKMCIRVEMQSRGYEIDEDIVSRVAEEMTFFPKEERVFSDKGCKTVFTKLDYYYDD
# Torsin-1A (Homo sapiens) [9] = target: Torsin-1A (Homo sapiens) (UniProt O14656); test: torsin A mutant lysate binding on microarrays – cell lysate, small-molecule microarray, COS7 lysate, 635/667 nm fluorescence, primary screen (AID 1150); conditions: COS7 hTOR1A mutant lysate, 635 nm fluorescence, higher = more signal;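 also: score pools 667 nm emission and signal to noise measuring lysate protein binding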
# [10] = tested on: Sonic hedgehog protein (Shh); test: Sonic hedgehog microarray binding compounds – biochemical, small-molecule microarray, 635/667 nm fluorescence, primary screen (AID 1151); conditions: 635 nm fluorescence, higher = more signal;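 also: Shh protein binding to compounds spotted on small-molecule microarray slides; score combines spot fluorescence intensity with signal-to-noise across triplicate slides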
# [11] = optical density shifts of acrAB sulA E. coli – strain DRC41, OD650, 48 h, E. coli filamentation inducer project, primary screen (AID 1152); conditions: higher = more signal, called active from +8 up or from −8 down;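 also: E. coli MC1000 strain DRC41 lacking acrAB efflux pump and sulA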
# [12] = probe aLefty1 binding on compound microarray – biochemical, small-molecule microarray, 635/667 nm fluorescence, primary screen (AID 1153); conditions: higher = more signal;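 also: score merges spot fluorescence with signal-to-noise ratio from the scanned slide images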
# [13] = plasmodial surface anion channel blockers, osmotic lysis – cell-based, P. falciparum Indochina, OD700, 1 h, primary screen (AID 1154); conditions: P. falciparum Indochina infected RBC osmotic lysis, higher = more signal, called active from +8 up or from −8 down
# [14] = plasmodial surface anion channel blockers, osmotic lysis – cell-based, P. falciparum Indochina, OD700, 2 h, primary screen (AID 1155);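 also: lysis reports solute entry through the parasite surface anion channel PSAC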; conditions: P. falciparum Indochina infected erythrocytes, higher = more signal, called active from +8 up or from −8 down
# [15] = changes in parasitized red cell lysis, either direction – P. falciparum Indochina, OD700, 3 h, PSAC antagonist project, primary screen (AID 1156); conditions: P. falciparum-infected erythrocytes, osmotic lysis, higher = more signal, called active from +8 up or from −8 down
# [16] = plasmodial surface anion channel blockers, osmotic lysis – cell-based, P. falciparum Indochina, OD700, 18 h, primary screen (AID 1157); conditions: P. falciparum Indochina infected erythrocytes, osmotic lysis OD700, 18 h; higher = more signal, called active from +8 up or from −8 down
# [17] = S6 kinase pathway phospho-S6 level changes – cell-based, A549, cytoblot, luminescence, serum-stimulated, primary screen (AID 1158); conditions: 5 h, higher = more signal;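 also: serum-stimulated A549 lung adenocarcinoma cells; signal is phosphorylated S6 detected by cytoblot immunostaining with HRP secondary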
# [18] = target: NADPH oxidase 2 (Homo sapiens) (UniProt P04839); test: compounds shifting NOX2 Amplex Red fluorescence – cell-based, HEK293-NOX2, PMA-stimulated, NOX inhibitor project, primary screen (AID 1159); conditions: 45 min, higher = more signal, called active from +8 up or from −8 down; also: test concentration not given here
# Chain of NADPH oxidase 2 (Homo sapiens) (P04839 whole entry, looked up): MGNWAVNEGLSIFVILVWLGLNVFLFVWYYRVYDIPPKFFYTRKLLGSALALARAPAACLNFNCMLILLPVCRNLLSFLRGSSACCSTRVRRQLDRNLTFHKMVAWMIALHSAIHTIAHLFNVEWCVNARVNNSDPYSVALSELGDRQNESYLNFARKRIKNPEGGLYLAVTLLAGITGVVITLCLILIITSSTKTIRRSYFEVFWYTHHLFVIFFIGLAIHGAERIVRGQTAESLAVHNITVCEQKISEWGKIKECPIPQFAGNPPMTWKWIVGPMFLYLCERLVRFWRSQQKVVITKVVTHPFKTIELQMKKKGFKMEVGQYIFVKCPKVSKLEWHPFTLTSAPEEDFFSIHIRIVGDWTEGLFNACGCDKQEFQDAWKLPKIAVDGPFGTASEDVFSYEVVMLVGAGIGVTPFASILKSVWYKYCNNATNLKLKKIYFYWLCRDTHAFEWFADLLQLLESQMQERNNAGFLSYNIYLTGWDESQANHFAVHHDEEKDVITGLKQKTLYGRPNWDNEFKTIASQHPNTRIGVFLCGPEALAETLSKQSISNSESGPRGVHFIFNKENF
# [19] = target: NADPH oxidase 4 (Homo sapiens) (UniProt Q9NPH5); test: compounds shifting NOX4 Amplex Red fluorescence – cell-based, HEK293-NOX4, tetracycline-induced, NOX inhibitor project, primary screen (AID 1160); conditions: HEK293-NOX4, Amplex Red H2O2 fluorescence, 45 min; higher = more signal, called active from +8 up or from −8 down
# Chain of NADPH oxidase 4 (Homo sapiens) (Q9NPH5 whole entry, looked up): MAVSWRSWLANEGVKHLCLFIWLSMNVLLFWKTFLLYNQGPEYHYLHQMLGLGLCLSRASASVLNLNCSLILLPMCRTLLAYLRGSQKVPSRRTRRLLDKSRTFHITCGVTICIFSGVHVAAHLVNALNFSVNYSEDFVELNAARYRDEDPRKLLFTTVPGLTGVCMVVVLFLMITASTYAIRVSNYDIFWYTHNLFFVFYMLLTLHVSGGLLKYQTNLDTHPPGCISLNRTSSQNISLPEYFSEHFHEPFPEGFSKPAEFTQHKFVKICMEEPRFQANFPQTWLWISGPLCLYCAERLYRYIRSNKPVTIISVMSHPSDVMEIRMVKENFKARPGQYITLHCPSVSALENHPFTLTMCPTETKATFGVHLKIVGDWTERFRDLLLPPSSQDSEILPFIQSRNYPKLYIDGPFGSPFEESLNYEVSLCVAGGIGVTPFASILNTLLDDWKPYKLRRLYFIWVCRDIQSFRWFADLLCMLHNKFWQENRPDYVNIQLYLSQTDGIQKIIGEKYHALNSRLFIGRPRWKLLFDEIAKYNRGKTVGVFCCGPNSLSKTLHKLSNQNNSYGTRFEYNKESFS
# [20] = target: NADPH oxidase 5 (Homo sapiens) (UniProt Q96PH1); test: compounds shifting NOX5 Amplex Red fluorescence – cell-based, HEK293-NOX5, NOX inhibitor project, primary screen (AID 1161); conditions: HEK293-NOX5, ionomycin, 45 min, higher = more signal
# Chain of NADPH oxidase 5 (Homo sapiens) (Q96PH1 whole entry, looked up): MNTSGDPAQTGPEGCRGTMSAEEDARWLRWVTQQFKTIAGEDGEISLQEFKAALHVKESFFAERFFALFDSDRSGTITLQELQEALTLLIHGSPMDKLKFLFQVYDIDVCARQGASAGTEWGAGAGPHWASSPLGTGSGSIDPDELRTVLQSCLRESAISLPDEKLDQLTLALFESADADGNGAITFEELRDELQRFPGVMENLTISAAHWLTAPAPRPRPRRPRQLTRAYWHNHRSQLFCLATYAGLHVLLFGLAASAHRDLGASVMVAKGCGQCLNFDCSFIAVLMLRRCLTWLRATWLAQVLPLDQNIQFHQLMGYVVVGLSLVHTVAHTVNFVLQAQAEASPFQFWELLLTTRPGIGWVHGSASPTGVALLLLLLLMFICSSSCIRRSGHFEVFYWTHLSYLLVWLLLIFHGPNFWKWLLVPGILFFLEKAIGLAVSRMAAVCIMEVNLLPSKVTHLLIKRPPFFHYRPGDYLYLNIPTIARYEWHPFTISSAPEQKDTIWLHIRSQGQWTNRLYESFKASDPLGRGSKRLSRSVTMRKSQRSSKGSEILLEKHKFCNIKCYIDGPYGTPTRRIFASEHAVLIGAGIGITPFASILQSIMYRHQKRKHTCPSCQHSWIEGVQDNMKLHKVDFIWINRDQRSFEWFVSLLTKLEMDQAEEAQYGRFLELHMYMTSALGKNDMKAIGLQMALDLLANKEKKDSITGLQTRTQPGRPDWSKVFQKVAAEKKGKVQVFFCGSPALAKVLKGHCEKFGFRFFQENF
SMILES,composite z-score [1],z-score [2],z-score [3],z-score [4],z-score [5],composite z-score [6],composite z-score [7],composite z-score (Torsin-1A (Homo sapiens) [8]),composite z-score (Torsin-1A (Homo sapiens) [9]),composite z-score [10],z-score [11],composite z-score [12],z-score [13],z-score [14],z-score [15],z-score [16],z-score [17],z-score [18],z-score [19],z-score [20]
[N-]=[N+]=NCc1ccccc1[C@@H]1OC(c2ccc(OCCCO)cc2)=N[C@]1(Cc1ccccc1N=[N+]=[N-])C(N)=O,0.138,-1.91 (inactive),-0.089 (inactive),-0.128 (inactive),0.15 (inactive),2.16,0.32,0.571,0.373,-0.349,-0.386 (inactive),0.636,20.5 (active),2.68 (inactive),1.5 (inactive),0.54 (inactive),-0.0826,-1.07 (inactive),-0.527 (inactive),0.12
[N-]=[N+]=Nc1ccccc1[C@@H]1OC(c2ccc(OCCCO)cc2)=N[C@]1(CCS(=O)(=O)c1ccccc1)C(=O)N1CCCCC1,0.626,-2.42 (inactive),0.0668 (inactive),1.43 (inactive),-0.642 (inactive),1.45,0.453,1.09,0.736,-0.394,-0.112 (inactive),1.12,30.2 (active),25 (active),1.7 (inactive),3.94 (inactive),-0.174,-1.33 (inactive),1.85 (inactive),1.52
COCC1C2CC[C@H]3C(OCc4ccc(F)cc4C(F)(F)F)OC[C@]4(C)[C@H]3C2=C(CN4C(=O)OC(C)(C)C)[C@H](C)C1COC (stereo not given in full),0.33,-1.84 (inactive),0.338 (inactive),0.0007 (inactive),0.172 (inactive),1.2,0.385,0.404,1.35,-1.4,-1.06 (inactive),0.891,2.63 (inactive),-0.298 (inactive),0.16 (inactive),-0.998 (inactive),2.03,-0.834 (inactive),-0.934 (inactive),-3.41
O[C@@H](Cc1ccccc1)[C@@H](/C=C/c1ccccc1)NCc1ccccc1Br,-1.01,-0.626 (inactive),-0.662 (inactive),2.67 (inactive),-2.09 (inactive),-0.736,-0.205,-2.13,-1.9,-1.08,0.955 (inactive),0.0927,1.18 (inactive),0.411 (inactive),1.35 (inactive),0.205 (inactive),0.747,-0.175 (inactive),0.272 (inactive),-0.921
O=C1c2ccccc2[C@](Cc2ccccc2I)(C(=O)O)[C@H](c2ccc(CO)cc2)N1Cc1ccccc1C(F)(F)F,-0.186,-1.17 (inactive),-0.99 (inactive),-0.295 (inactive),0.748 (inactive),0.477,-0.024,-0.242,-0.203,-0.489,-0.0668 (inactive),0.215,3.59 (inactive),1.01 (inactive),0.737 (inactive),0.915 (inactive),-0.419,1.66 (inactive),-0.832 (inactive),-0.533
C=C(CCCC)/C(=C/C[C@@H](OC(=O)c1ccncc1)c1ccc(CO)o1)c1cc(C(=O)OC)ccc1OC,0.079,-0.605 (inactive),0.363 (inactive),6.18 (inactive),4.24 (inactive),0.707,0.027,0.394,1.23,1.97,0.722 (inactive),0.0263,8.99 (active),1.07 (inactive),2.84 (inactive),0.454 (inactive),0.739,-0.268 (inactive),-1.08 (inactive),-1.52
Cc1ccc(N2C(=O)c3ccccc3[C@@H](C(=O)NCC(C)C)[C@@H]2c2ccc(CO)cc2)nc1,-0.0957,-0.308 (inactive),0.504 (inactive),-0.295 (inactive),0.892 (inactive),-1.45,-0.231,-1.67,-1.47,-0.0902,0.569 (inactive),-0.0186,3.15 (inactive),0.48 (inactive),1.38 (inactive),0.231 (inactive),0.0174,-0.0277 (inactive),0.918 (inactive),0.84
C=CCN1C(=O)[C@]2(Cc3ccccc31)N=C(c1ccc(OCCCO)cc1)O[C@@H]2c1ccccc1,1.2,-3.54 (inactive),-0.324 (inactive),-0.146 (inactive),-0.436 (inactive),0.586,-0.0645,0.154,0.512,0.308,-3.11 (inactive),0.165,26 (active),19.4 (active),1.09 (inactive),3.1 (inactive),0.253,-1.42 (inactive),0.273 (inactive),-0.785
